# Experimental data: ChEMBL document CHEMBL2218924, “A broad activity screen in support of a chemogenomic map for kinase signalling research and drug discovery” (Biochem J, 2013)
# Target: T1, Serine/threonine-protein kinase TAO1 (Homo sapiens) (UniProt Q7L7X3)
# T1 sequence (whole entry): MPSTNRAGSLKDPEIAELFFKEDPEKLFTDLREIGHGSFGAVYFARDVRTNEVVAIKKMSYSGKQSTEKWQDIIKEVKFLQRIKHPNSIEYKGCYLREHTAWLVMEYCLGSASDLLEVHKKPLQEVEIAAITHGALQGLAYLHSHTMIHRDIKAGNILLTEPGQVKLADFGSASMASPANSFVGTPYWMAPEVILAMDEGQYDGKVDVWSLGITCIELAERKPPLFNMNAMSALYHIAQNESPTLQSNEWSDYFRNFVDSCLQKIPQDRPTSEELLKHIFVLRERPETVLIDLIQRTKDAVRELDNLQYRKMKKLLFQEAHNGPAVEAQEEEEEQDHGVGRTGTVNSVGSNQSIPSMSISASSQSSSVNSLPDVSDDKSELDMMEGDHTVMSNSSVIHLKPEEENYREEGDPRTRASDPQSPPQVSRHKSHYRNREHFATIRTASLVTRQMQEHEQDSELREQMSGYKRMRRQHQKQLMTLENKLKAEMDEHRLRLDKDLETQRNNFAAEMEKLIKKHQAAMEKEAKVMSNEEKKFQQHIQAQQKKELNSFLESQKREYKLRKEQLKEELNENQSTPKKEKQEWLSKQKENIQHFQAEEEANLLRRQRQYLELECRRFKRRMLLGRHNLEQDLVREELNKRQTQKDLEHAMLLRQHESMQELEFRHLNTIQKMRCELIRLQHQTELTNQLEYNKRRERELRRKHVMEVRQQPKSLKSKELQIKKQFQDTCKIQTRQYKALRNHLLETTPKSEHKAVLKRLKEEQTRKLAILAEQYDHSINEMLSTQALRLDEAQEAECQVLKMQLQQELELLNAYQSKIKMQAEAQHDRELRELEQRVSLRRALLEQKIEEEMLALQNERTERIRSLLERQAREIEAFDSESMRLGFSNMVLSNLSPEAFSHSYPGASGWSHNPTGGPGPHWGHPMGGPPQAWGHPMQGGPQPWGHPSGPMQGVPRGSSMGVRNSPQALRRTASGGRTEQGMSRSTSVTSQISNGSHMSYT
# Conditions: at 10 µM
row,SMILES,residual activity [%]
1,CO[C@H]1[C@@H](OC)C[C@H](C)[C@@H](OC)C2=CC(=O)C=C(NC(=O)/C(C)=C/C=C/[C@H](OC)[C@@H](OC(N)=O)/C(C)=C/[C@@H]1C)C2=O,89
2,O=C1NC(=O)c2c1c1c3ccccc3[nH]c1c1[nH]c3cc(Br)ccc3c21,92
3,CCC(=O)Nc1ccc2ncnc(Nc3cccc(Br)c3)c2c1,86
4,CC(C)n1cnc2c(NCc3ccccc3)nc(NCCCO)nc21,81
5,CCN(CC)C(=O)c1ccc(Nc2nc(OCC3CCCCC3)c3nc[nH]c3n2)cc1,10
6,CO[C@H]1C[C@@H]2CC[C@@H](C)[C@@](O)(O2)C(=O)C(=O)N2CCCC[C@H]2C(=O)O[C@H]([C@H](C)C[C@@H]2CC[C@@H](O)[C@H](OC)C2)CC(=O)[C@H](C)/C=C(\C)[C@@H](O)[C@@H](OC)C(=O)[C@H](C)C[C@H](C)/C=C/C=C/C=C/1C,87
7,COc1ccc(C(=O)Nc2sc3c(c2C(N)=O)CCCC3)cc1OC,86
8,COc1cc2ncnc(N3CCN(C(=O)Nc4ccc(Oc5ccccc5)cc4)CC3)c2cc1OC,78
9,CC(C)n1cnc2/c(=N/c3cccc(Cl)c3)nc(NCCO)[nH]c21,59
10,CN(C)c1ccc(/C=C2\C(=O)Nc3ccccc32)cc1,90
11,O=[N+]([O-])c1ccc(-c2nc(-c3ccc(F)cc3)c(-c3ccncc3)[nH]2)cc1,91
12,Cc1cc2ncc(-c3ccccc3)nc2cc1C,101
13,CC#CC(=O)Nc1cc2c(Nc3ccc(F)c(Cl)c3)ncnc2cn1,89
14,Nc1ccc2ncnc(NCCc3ccc(Oc4ccccc4)cc3)c2c1,88
15,O=C1NC(=O)/C(=C/c2ccc3c(c2)OC(F)(F)O3)S1,74
16,O=C(O)c1ccc2c3c1cccc3c(=O)n1c3ccccc3nc21,56
17,Cc1ccc(S(=O)(=O)/C=C/C#N)cc1,87
18,Cc1ccc(NC2=CC(=O)c3sc(C)nc3C2=O)cc1,77

row,SMILES,residual activity [%]
1,CC(=O)c1ccc(N2CCOCC2)cc1O,95
2,O=C1NC(=O)/C(=C\c2ccc3nccnc3c2)S1,14
3,COc1cccc(-c2cc(=O)c3ccccc3o2)c1N,85
4,N#CCCc1ccc2c(c1)-c1[nH]c3ccc([N+](=O)[O-])cc3c1CC(=O)N2,24
5,COc1cc2ncnc(Nc3ccc(Oc4ccccc4)cc3)c2cc1OC,92
6,NC(=O)c1ccc2[nH]c(-c3ccc(Oc4ccc(Cl)cc4)cc3)nc2c1,72
7,COc1cc2ncnc(Nc3ccc(O)c(Br)c3)c2cc1OC,48
8,O=c1cc(-c2cccc3c2Sc2ccccc2S3)oc(N2CCOCC2)c1,80
9,Nc1cccc(-c2cc3c(Oc4cccc(O)c4)ncnc3[nH]2)c1,39
10,O=C(Nc1cccc(Nc2nccc(Nc3cccc(C(F)(F)F)c3)n2)c1)C1CC1,56
11,Oc1n[nH]c2nnc(-c3c(-c4ccccc4)nn4ccccc34)cc12,79
12,C[C@@H](N)[C@H]1CC[C@H](C(=O)Nc2ccncc2)CC1,78
13,O=C1Nc2cc(Br)ccc2/C1=C1/Nc2ccccc2/C1=N\O,58
14,O=Nc1c(-c2c(O)[nH]c3ccccc23)[nH]c2ccccc12,39
15,Nc1n[nH]c2nnc(-c3c(-c4ccccc4)nn4ccccc34)cc12,56
16,CCN(CC)CCCCN1c2ccccc2Oc2ccc(Cl)cc21,100
17,O=C(Nc1cccc(Nc2cc(Nc3cccc(C(F)(F)F)c3)ncn2)c1)C1CC1,73

# Target: T2, Serine/threonine-protein kinase TAO2 (Homo sapiens) (UniProt Q9UL54)
# T2 sequence (whole entry): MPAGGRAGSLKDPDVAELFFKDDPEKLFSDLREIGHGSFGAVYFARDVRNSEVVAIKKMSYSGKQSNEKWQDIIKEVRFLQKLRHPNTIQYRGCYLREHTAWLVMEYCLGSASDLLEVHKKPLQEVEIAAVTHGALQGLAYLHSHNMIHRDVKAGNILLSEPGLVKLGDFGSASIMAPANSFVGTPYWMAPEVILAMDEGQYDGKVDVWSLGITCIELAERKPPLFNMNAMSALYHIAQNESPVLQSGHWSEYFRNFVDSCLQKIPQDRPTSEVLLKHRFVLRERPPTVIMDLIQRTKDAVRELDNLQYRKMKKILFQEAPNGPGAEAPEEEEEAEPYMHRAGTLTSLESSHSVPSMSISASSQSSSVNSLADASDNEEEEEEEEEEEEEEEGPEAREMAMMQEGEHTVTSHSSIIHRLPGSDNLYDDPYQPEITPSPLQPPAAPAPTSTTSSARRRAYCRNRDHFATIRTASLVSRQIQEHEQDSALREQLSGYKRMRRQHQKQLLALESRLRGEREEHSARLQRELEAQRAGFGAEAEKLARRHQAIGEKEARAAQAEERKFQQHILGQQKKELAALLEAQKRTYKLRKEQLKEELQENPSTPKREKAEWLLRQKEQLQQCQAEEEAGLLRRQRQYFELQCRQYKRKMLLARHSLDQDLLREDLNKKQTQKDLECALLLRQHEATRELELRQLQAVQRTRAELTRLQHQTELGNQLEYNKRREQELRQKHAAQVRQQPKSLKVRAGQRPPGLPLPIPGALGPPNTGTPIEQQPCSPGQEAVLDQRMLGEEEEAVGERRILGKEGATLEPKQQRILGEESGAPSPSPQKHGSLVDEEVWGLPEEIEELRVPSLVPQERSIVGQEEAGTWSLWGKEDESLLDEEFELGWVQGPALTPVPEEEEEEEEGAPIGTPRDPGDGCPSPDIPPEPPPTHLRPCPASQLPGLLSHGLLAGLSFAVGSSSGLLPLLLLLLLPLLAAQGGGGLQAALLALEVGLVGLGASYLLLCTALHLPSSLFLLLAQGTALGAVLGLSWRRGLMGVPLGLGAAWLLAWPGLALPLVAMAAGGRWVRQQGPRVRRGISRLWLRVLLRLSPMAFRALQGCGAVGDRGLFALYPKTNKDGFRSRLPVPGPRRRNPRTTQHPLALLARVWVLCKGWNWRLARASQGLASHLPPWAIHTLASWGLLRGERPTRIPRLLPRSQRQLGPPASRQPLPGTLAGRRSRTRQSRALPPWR
# Conditions: at 1 µM
row,SMILES,residual activity [%]
1,CO[C@H]1[C@@H](OC)C[C@H](C)[C@@H](OC)C2=CC(=O)C=C(NC(=O)/C(C)=C/C=C/[C@H](OC)[C@@H](OC(N)=O)/C(C)=C/[C@@H]1C)C2=O,99
2,O=C1NC(=O)c2c1c1c3ccccc3[nH]c1c1[nH]c3cc(Br)ccc3c21,103
3,CCC(=O)Nc1ccc2ncnc(Nc3cccc(Br)c3)c2c1,98
4,CC(C)n1cnc2c(NCc3ccccc3)nc(NCCCO)nc21,100
5,CCN(CC)C(=O)c1ccc(Nc2nc(OCC3CCCCC3)c3nc[nH]c3n2)cc1,51
6,CO[C@H]1C[C@@H]2CC[C@@H](C)[C@@](O)(O2)C(=O)C(=O)N2CCCC[C@H]2C(=O)O[C@H]([C@H](C)C[C@@H]2CC[C@@H](O)[C@H](OC)C2)CC(=O)[C@H](C)/C=C(\C)[C@@H](O)[C@@H](OC)C(=O)[C@H](C)C[C@H](C)/C=C/C=C/C=C/1C,99
7,COc1ccc(C(=O)Nc2sc3c(c2C(N)=O)CCCC3)cc1OC,92
8,COc1cc2ncnc(N3CCN(C(=O)Nc4ccc(Oc5ccccc5)cc4)CC3)c2cc1OC,95
9,CC(C)n1cnc2/c(=N/c3cccc(Cl)c3)nc(NCCO)[nH]c21,70
10,CN(C)c1ccc(/C=C2\C(=O)Nc3ccccc32)cc1,99
11,O=[N+]([O-])c1ccc(-c2nc(-c3ccc(F)cc3)c(-c3ccncc3)[nH]2)cc1,109
12,Cc1cc2ncc(-c3ccccc3)nc2cc1C,106
13,CC#CC(=O)Nc1cc2c(Nc3ccc(F)c(Cl)c3)ncnc2cn1,97
14,Nc1ccc2ncnc(NCCc3ccc(Oc4ccccc4)cc3)c2c1,90
15,O=C1NC(=O)/C(=C/c2ccc3c(c2)OC(F)(F)O3)S1,113
16,O=C(O)c1ccc2c3c1cccc3c(=O)n1c3ccccc3nc21,110
17,Cc1ccc(S(=O)(=O)/C=C/C#N)cc1,88
18,Cc1ccc(NC2=CC(=O)c3sc(C)nc3C2=O)cc1,95

row,SMILES,residual activity [%]
1,CC(=O)c1ccc(N2CCOCC2)cc1O,92
2,O=C1NC(=O)/C(=C\c2ccc3nccnc3c2)S1,99
3,COc1cccc(-c2cc(=O)c3ccccc3o2)c1N,112
4,N#CCCc1ccc2c(c1)-c1[nH]c3ccc([N+](=O)[O-])cc3c1CC(=O)N2,64
5,COc1cc2ncnc(Nc3ccc(Oc4ccccc4)cc3)c2cc1OC,110
6,NC(=O)c1ccc2[nH]c(-c3ccc(Oc4ccc(Cl)cc4)cc3)nc2c1,88
7,COc1cc2ncnc(Nc3ccc(O)c(Br)c3)c2cc1OC,98
8,O=c1cc(-c2cccc3c2Sc2ccccc2S3)oc(N2CCOCC2)c1,93
9,Nc1cccc(-c2cc3c(Oc4cccc(O)c4)ncnc3[nH]2)c1,78
10,O=C(Nc1cccc(Nc2nccc(Nc3cccc(C(F)(F)F)c3)n2)c1)C1CC1,92
11,Oc1n[nH]c2nnc(-c3c(-c4ccccc4)nn4ccccc34)cc12,98
12,C[C@@H](N)[C@H]1CC[C@H](C(=O)Nc2ccncc2)CC1,112
13,O=C1Nc2cc(Br)ccc2/C1=C1/Nc2ccccc2/C1=N\O,75
14,O=Nc1c(-c2c(O)[nH]c3ccccc23)[nH]c2ccccc12,75
15,Nc1n[nH]c2nnc(-c3c(-c4ccccc4)nn4ccccc34)cc12,90
16,CCN(CC)CCCCN1c2ccccc2Oc2ccc(Cl)cc21,100
17,O=C(Nc1cccc(Nc2cc(Nc3cccc(C(F)(F)F)c3)ncn2)c1)C1CC1,94
